From PubChem BioAssay (EPA / NIEHS) come the findings set out here.

Molecules are shown by their SMILES. The source made the active and inactive calls. Rule for the calls: active = hit-call score of the fitted dose curve at least 0.9, where 1 is the maximum; inactive = score below 0.9.

Read-out in this assay: Vascular cell adhesion molecule 1 (VCAM1), VCAM1 (gene 7412)
As to the kind of experiment: BSK_hDFCGF_VCAM1: BioMAP Diversity Plus: hDFCGF Assay for Vascular cell adhesion molecule 1 (VCAM1) Biomarker Activity (AID 2283065). The conditions noted are these: primary human foreskin fibroblasts; actives raise or lower the signal. On the procedure:
BSK_hDFCGF is a cell-based, multiplexed-readout assay that uses foreskin fibroblast, a human skin primary cell, with measurements taken at 24 hours after chemical dosing in a 96-well plate.BSK_hDFCGF_VCAM1 is an assay component measured in the BSK_hDFCGF assay. It measures VCAM-1 antibody related to regulation of gene expression using ELISA technology.Data from the assay component BSK_hDFCGF_VCAM1 was analyzed into 1 assay endpoint. This assay endpoint, BSK_hDFCGF_VCAM1, was analyzed with bidirectional fitting relative to DMSO as the negative control and baseline of activity. Using a type of binding reporter, gain or loss-of-signal activity can be used to understand changes in the signaling as they relate to the gene VCAM1. Furthermore, this assay endpoint can be referred to as a primary readout, because this assay has produced multiple assay endpoints where this one serves a signaling function. To generalize the intended target to other relatable targets, this assay endpoint is annotated to the cell adhesion molecules intended target family, where the subfamily is Immunoglobulin CAM.
The levels of cell surface (or secreted, indicated by the prefix "s") biomarker endpoints were measured by ELISA. Overt cytotoxicity to cells in confluent adherent cultures (all systems other than the BT system) was assessed by measuring total protein levels using sulforhodamine B (SRB) staining in parallel cultures at the time of biomarker measurements, indicated as SRB endpoints. For proliferation assays for adherent cell types, individual cell types are cultured at sub-confluence and relative cell numbers quantified by SRB staining at time points optimized for each system (48 h: 3C and CASM3C systems; 72 h: BT and HDF3CGF systems; 96 h: SAg system). SRB was performed by staining cells with 0.1% SRB after fixation with 10% TCA and reading wells at 560 nm.Viability and proliferation of PBMC (T cells) was quantified by Alamar Blue reduction for the SAg and BT systems. For PBMC viability (referred to as PBMC Cytotoxicity within the assay endpoint names), cells were plated (75,000/well in a 96-well plate) and then chemical samples added for 1 h before addition of activators, SEB and TSST-1 (20 ng/mL final concentration each). Cells were incubated for 90 h. Then, Alamar Blue (20 uL/well) (Invitrogen, Cat DAL1100) was added for 6 h, and the plates were read with a fluorescence microplate reader at 546/580 nm (excitation/emission). For PBMC proliferation, cells were plated and activated as above but incubated for only 16 h prior to addition of Alamar Blue. Plates were read after 6 h.
On to `O=c1[nH]sc2ccccc12`, for which the AC50 was 1.82 µM (active).

For the compound `Cc1oc2c(NC(=O)c3c(Cl)cccc3Cl)cccc2c1C(C)(C)O`, the result was inactive. For `CCCCCCCCCCCC[N+](C)(C)C`, the AC50 is 15.4 µM (active). Take `OC12N=C(c3ccccc3)SC1Cc1cc(Cl)ccc12` (stereo not given): the outcome was inactive. With `CC(C)(c1cc(Br)c(O)c(Br)c1)c1cc(Br)c(O)c(Br)c1`, the concentration at half-maximal activity (AC50) was 5.94 µM (active). On the same count and under the same terms, to `CC/C(=C(/CC)c1ccc(O)cc1)c1ccc(O)cc1` belongs 13.6 µM (active). As for `Cc1cccc2ccccc12`, the outcome was inactive.

On to `Cc1ccc2oc(CN(Cc3ccccc3)C(=O)Nc3c(F)cc(F)cc3F)c(-c3ccc(Cl)cc3)c2c1`, for which the outcome was inactive. Still for that read-out and setting: to `CCO[Si](CCCNC(N)=O)(OCC)OCC` belongs “inactive”. For `CCOC(=O)O[C@H](C)OC(=O)c1ccc2c(c1)cc(C(=O)NC1CCN(C(C)C)CC1)n2Cc1cc(-c2ccc(Cl)s2)on1`, the AC50 was 3.74 µM (active). For the compound `CN1C(=O)CC[C@H]1c1cccnc1`, the result was inactive.

Regarding `CCN(Cc1cccc(S(=O)(=O)O)c1)c1ccc(C(=C2C=CC(=[N+](CC)Cc3cccc(S(=O)(=O)O)c3)C=C2)c2ccccc2S(=O)(=O)[O-])cc1`, the outcome was inactive.

Take `Cc1cn([C@H]2C[C@H](N=[N+]=[N-])[C@@H](CO)O2)c(=O)[nH]c1=O`: the outcome was inactive. `NCc1cccc(C2CCN(C(=O)c3ccc(C#Cc4ccccc4F)o3)CC2)c1`: the AC50 is 7.78 µM (active).

As to `CCCCCCCCCCCCO`, the AC50 was 25.8 µM (active). For `CC[C@@H]1C[C@H](N(Cc2cc(C(F)(F)F)cc(C(F)(F)F)c2)C(C)=O)c2cc(C(F)(F)F)ccc2N1C(=O)OC(C)C`, the outcome was inactive. On the same count and under the same terms, to `O=C1O[C@H]([C@@H](O)CO)C(O)=C1O` belongs “inactive”. On to `O=C1CCC(C2CCCCC2)CC1`, for which the AC50 was 31.6 µM (active). Take `CN(C[C@@H](CC[N+]12CCC(C3CCCCC3)(CC1)CC2)c1ccc(Cl)c(Cl)c1)C(=O)c1cc(C(F)(F)F)cc(C(F)(F)F)c1`: the AC50 was 7.41 µM (active).

As to `CCCCCCCCCCCO`, the result was inactive. As to `CC1=CC(=O)/C(=C(/C)O)C(=O)O1`, the result was inactive. Still for that read-out and setting: with `Cc1ccc(C(C)C)cc1` the entry was “inactive”. `COc1cc(C(=O)NC2CCN(C)CC2)ccc1Nc1ncc2c(n1)N(C1CCCC1)CC(F)(F)C(=O)N2C`: the AC50 is 2.79 µM (active). On to `Cc1occc1C(=O)Nc1ccc(C(=O)N2CCC(F)(F)/C(=C\C(=O)N3CCC(N4CCCCC4)CC3)c3ccccc32)cc1`, for which the result was inactive.

As to `CCCCOC(=O)c1ccc(O)cc1`, the result was inactive. Same read-out and setting: to `CC(C)(O)c1ccc(CNC(=O)c2cccnc2Oc2ccc3nonc3c2)cc1` belongs “inactive”; to `CCCCCCCCN(C)CCCCCCCC`, “inactive”; to `CC(O)CC(C)(C)O` (stereo not given), “inactive”. On the same count and under the same terms, with `C[C@]12CC[C@@H]3c4ccc(O)cc4CC[C@H]3[C@@H]1CCC2=O` the entry was “inactive”. For the compound `CC(C)(C)c1csc(-c2cc3cc(OCc4ccccc4CC(=O)O)ccc3o2)n1`, the AC50 is 10.1 µM (active). In the case of `O=C(O)c1ccccc1-n1cc(C(=O)O)c(=O)c2cc(Nc3c(F)cc(F)cc3Cl)c(Cl)cc21`, the result was inactive.

Consider `COc1cccc([C@H](O)C2CCN(CCc3ccc(F)cc3)CC2)c1OC`, for which the result was inactive.

As for `O=CCCCC=O`, the AC50 is 20.7 µM (active).

For the compound `CCCCCCCC[Si](OCC)(OCC)OCC`, the result was inactive. In the case of `CCCCOC(=O)CC(CC(=O)OCCCC)(OC(C)=O)C(=O)OCCCC`, the outcome was inactive. Consider `CN1C(=O)N(c2ccccc2Br)Cc2cnc(Nc3ccc4c(c3)OCC(CO)O4)nc21` (stereo not given), for which the AC50 was 34.1 µM (active). For the compound `CCN(Cc1cccnc1)C(=O)c1cccc(Cl)c1[C@]1(C)C(=O)N(Cc2ccc(OC)cc2OC)c2ccc(Cl)cc21`, the outcome was inactive. Consider `CCCCCCCCOC(=O)c1cc(O)c(O)c(O)c1`, for which the AC50 was 7.8 µM (active).

In the case of `Clc1cc(Cl)c2c(c1)N=C1CCCCCN1C2`, the result was inactive. With `Oc1ccccc1`, the outcome was inactive.
